High-throughput results deposited in PubChem BioAssay by National Center for Advancing Translational Sciences (NCATS).
KB-3-1 tox: KB-3-1 parental cell cytotoxicity; Potency, µM (doses to about 46.1 µM), hits mostly cytotoxic; AID 1347075; KB-3-1 viability, CellTiter-Glo ATP luminescence, 72 h; actives 1.4% (n = 400,000); also: nearly all actives have a fitted effect of over 60% in size
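Cells are dispensed, compounds pinned in, plates held at 37 °C for 72 h, then CellTiter-Glo is added and luminescence read after 10 minutes. Cell line: parental KB-3-1 in phenol-red-free DMEM, 10% FBS.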
KB-V1 cytotox: KB-V1 MDR subline cytotoxicity. KB-V1 MDR cells viability, CellTiter-Glo, 72 h. Potency, µM (doses to about 46.1 µM), actives largely listed as cytotoxic. actives 3.4% (n = 400,000). AID 1347076; also: nearly all actives have a fitted effect of over 60% in size
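Drug-selected KB-V1 cells, grown in DMEM lacking phenol red with 10% FBS, receive compound titrations; after three days at 37 degrees C, surviving cell ATP is quantified by CellTiter-Glo luminescence and responses normalized and curve-fitted.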
MCF10A rerep: inducers of DNA re-replication in MCF 10A breast cells; MCF 10A DNA re-replication, Hoechst nuclear intensity, 48 h; Potency, µM (titrated, usually from 46.1 µM), actives largely listed as activators; actives 2.9% (n = 350,000); AID 624296; also: nearly all actives have a fitted effect of over 50% in size
SW480 rereplic: inducers of DNA re-replication in SW480 colon cancer cells | SW480 DNA re-replication, Hoechst DNA content imaging, 48 h | Potency, µM (top dose mostly 46.1 µM), usual class: activators | actives 1.8% (n = 340,000) | AID 624297; also: nearly all actives have a fitted effect of over 55% in size
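First, 250 cells per well were seeded. Next, compound or vehicle (23 nL) was pinned in, plates sat 48 hr at 37 C. Finally Hoechst was added for 40 min before fluorescence scanning.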
D3 ag: activates the human D3 dopamine receptor; D3R DiscoveRx beta-arrestin cells, luminescence, 90 min; max activation, %; actives 0.58% (n = 410,000); in the data active = max activation above about 30%
Target sequence (P35462 whole entry, looked up): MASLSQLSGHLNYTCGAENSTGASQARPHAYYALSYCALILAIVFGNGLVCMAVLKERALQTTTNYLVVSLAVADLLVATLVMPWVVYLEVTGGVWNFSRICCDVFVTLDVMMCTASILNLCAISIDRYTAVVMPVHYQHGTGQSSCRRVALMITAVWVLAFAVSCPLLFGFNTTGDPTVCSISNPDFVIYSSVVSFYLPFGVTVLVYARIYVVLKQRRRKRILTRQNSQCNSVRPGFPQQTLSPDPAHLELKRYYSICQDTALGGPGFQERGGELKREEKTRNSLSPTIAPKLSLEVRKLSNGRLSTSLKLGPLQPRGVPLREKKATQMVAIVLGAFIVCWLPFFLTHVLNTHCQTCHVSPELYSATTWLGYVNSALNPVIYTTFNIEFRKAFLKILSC
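Agonist-mode cell screen: cells plated at 1500/well and incubated overnight at 37 °C, then exposed to library compounds for 90 min at 37 °C. Detection reagent was added for 30–60 min at room temperature, and luminescence was read.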
DRD3 antagonist: antagonists of human D3 dopamine receptor; P35462; D3R cells, DiscoveRx beta-arrestin luminescence, antagonist mode; hits give low values; max response, negative = inhibition, %; actives 2.5% (n = 360,000); in the data active = max response below about -50%; inconclusive = no clear call, values can overlap the other calls
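Cells plated overnight at 1500 cells/well, then exposed to library compounds with dopamine controls for 90 minutes at 37 degrees C. DiscoveRx reagent added for 30–60 minutes at room temperature; luminescence read, quantitative HTS format.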
Of the large screens only hits and unclear results are named; the others gave an inactive call. Hits are enriched below; roughly 8.9% of the tested compounds scored in any of these assays. Unless noted, calls follow the shape of the dose curve; as a rule, active = well fitted curve in the direction sought with a large enough effect; inconclusive = small, poorly fitted or top-dose-only effect, or another doubt; inactive = no such curve, though single readings can be large; an effect the other way counts as inactive or inconclusive.

COC(=O)c1ccc(NC(=O)N2CCC(CN3CCc4ccccc4C3)CC2)cc1	none (no result: KB-3-1 tox, KB-V1 cytotox, MCF10A rerep, SW480 rereplic, DRD3 antagonist)
CCNC(=O)CC1C(=O)N(c2ccccc2)C(=O)N1Cc1ccc(F)cc1 (configuration not stated)	none (no result: MCF10A rerep, SW480 rereplic, DRD3 antagonist)
COc1cccc(CSc2nc(-c3ccccc3F)nc3c2Cc2c(CO)cnc(C)c2O3)c1	none (no result: MCF10A rerep, SW480 rereplic, DRD3 antagonist)
C=C(C(=O)c1ccccc1)C(CC(=O)c1ccccc1)c1ccccc1 (configuration not stated)	KB-3-1 tox inconclusive, KB-V1 cytotox inconclusive, MCF10A rerep 9.2µM, SW480 rereplic 18µM, DRD3 antagonist inconclusive
NC(=O)C1(N2CCCCC2)CCN(S(=O)(=O)c2ccccc2)CC1	none
O=C(CSC1CS(=O)(=O)c2cc([N+](=O)[O-])ccc21)NNC(=O)c1ccc(Cl)cc1 (configuration not stated)	KB-V1 cytotox inconclusive
O=C(N/N=C/c1ccc(-c2ccccc2[N+](=O)[O-])o1)c1cccnc1	DRD3 antagonist -59
O=[N+]([O-])c1ccc(Cl)c(/C=N/n2c(COc3ccccc3)n[nH]c2=S)c1	KB-V1 cytotox 16.4µM, MCF10A rerep inconclusive, SW480 rereplic inconclusive, DRD3 antagonist -58.1
CCn1c(CN2CCOCC2)nc2cc(NC(=O)c3ccccc3[N+](=O)[O-])ccc21	none (no result: MCF10A rerep, SW480 rereplic, DRD3 antagonist)
CCC(=O)NC(c1ccccc1)c1c(O)ccc2ccccc12 (configuration not stated)	MCF10A rerep inconclusive
CN(C)CCN1CCN(C(c2ccnc3ccccc23)c2nnnn2-c2ccc3c(c2)OCCO3)CC1 (configuration not stated)	none (no result: MCF10A rerep, SW480 rereplic)
COC1=C(N)C(=O)c2nc(C)ccc2C1=O	KB-3-1 tox 4.61µM, KB-V1 cytotox inconclusive, SW480 rereplic inconclusive
O=c1c(-c2cc3ccccc3o2)[n+]([O-])c2ccccc2n1OCc1ccccn1	KB-V1 cytotox 3.7µM, MCF10A rerep inconclusive
CCN(CC)S(=O)(=O)c1ccc(NC(=O)c2c(C)oc3ncnc(N4CCCCC4)c23)cc1	none (no result: MCF10A rerep, SW480 rereplic, DRD3 antagonist)
COc1ccc(C2CC(c3ccccc3)=NN2C(=O)CCC(=O)O)cc1 (configuration not stated)	DRD3 antagonist inconclusive
FC(F)(F)C(F)(F)C(F)(F)C(F)(F)C(F)(F)C(F)(F)C(F)(F)C(F)(F)Br	none (no result: KB-3-1 tox, KB-V1 cytotox, DRD3 antagonist)
CC(NC(=O)C(=O)Nc1c2c(nn1-c1ccccc1)CSC2)c1ccccc1 (configuration not stated)	none (no result: MCF10A rerep, SW480 rereplic, DRD3 antagonist)
COc1cc(CN(C(=S)NCC(=O)NC2CCCC2)C2CCCC2)cc(OC)c1OC	KB-V1 cytotox 13µM, SW480 rereplic inconclusive
N#Cc1ccc(C23CC4(C2)[C@H](CN(CC2CCCCC2)[C@@H]4c2ccccc2)C3c2ccc(Cl)nc2)cc1 (some centres not stated)	DRD3 antagonist -72
CCCCn1c(SCC(=O)O)nc2ccccc21	DRD3 antagonist -80
COC(=O)CSCc1nc(-c2ccc(C(=O)OC)cc2)oc1C	none (no result: MCF10A rerep, SW480 rereplic, DRD3 antagonist)
Clc1ccc(OCCCNCc2ccccc2)c2ccccc12	none
COc1cccc(C(=O)NNc2nc(C)cc(C)n2)c1	KB-V1 cytotox inconclusive, MCF10A rerep inconclusive, SW480 rereplic 0.52µM
CCOc1ccc(-n2c(C)nc3cc(C(=O)NC4CCCC4)ccc32)cc1	none (no result: MCF10A rerep, SW480 rereplic, DRD3 antagonist)
COc1ccc(C2CC(c3ccccc3F)=NN2c2ccc(S(N)(=O)=O)cc2)cc1 (configuration not stated)	MCF10A rerep 2.06µM, SW480 rereplic 0.92µM
N#CC(C#N)=NNc1ccc(S(=O)(=O)N2CCCCC2)cc1	MCF10A rerep 25.9µM, DRD3 antagonist inconclusive
Cc1cc(C)cc(C(=O)OCC(=O)NCc2ccco2)c1	KB-3-1 tox inconclusive, KB-V1 cytotox inconclusive, SW480 rereplic inconclusive
CCc1ccc(CN(C(=O)c2ccco2)C2CCS(=O)(=O)C2)cc1 (configuration not stated)	KB-V1 cytotox inconclusive
CCN(CC)CCN(C)Cc1ccc(Br)cc1	DRD3 antagonist -55
CSc1ccc(C(=O)/C=C/c2ccc(N)cc2)cc1	KB-3-1 tox inconclusive, KB-V1 cytotox inconclusive, MCF10A rerep 23µM, SW480 rereplic inconclusive
